In PubChem BioAssay AID624351 (Southern Research Specialized Biocontainment Screening …, 2012):
Values joined by “and” are separate entries in the source; they are usually repeats but may differ in a detail not shown here. Equal values may be shown once. The campaign covered roughly 2,400 compounds. About 1,400 (58%) were called active.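 The calls were made as follows: active = inhibition of 30% or more at any tested dose; inconclusive = primary hits over the limit that were never retested; inactive = the rest.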 So high a share suggests a set chosen from earlier hits. The list shows a part of the results.

Assay: ADP Hunter readout inhibition without MgcRacGAP – biochemical, coupled enzyme counter-screen, artefact control for MgcRacGAP inhibitor project, dose response (AID 624351);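 also: signal is the ADP detection kit reading of free GDP without any GAP enzyme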
Conditions: fluorescence, no MgcRacGAP; series mostly up to 80 µM

| Compound | IC50 |
| --- | --- |
| O=C1CN(O)C(c2ccccc2)=c2cc(Br)ccc2=N1 | inactive |
| O=C(O)CCn1cc(C=C2C(=O)NC(=S)NC2=O)c(-c2cccc(Br)c2)n1 | inactive |
| Cc1ccc(OCC(=O)N2CCN(CC3CC4C=CC3C4)CC2)cc1 (centres undefined) | inactive |
| Nc1ccc(Sc2ccc(N)cc2)cc1 | 10.4 µM (active) |
| O=C(CNC1CCCC1)Nc1ccc(N2CCCCCC2)cc1 | inactive |
| CC[N+](C)(CC)CCCCOc1ccc2c(c1)C(=O)c1cc(OCCCC[N+](C)(CC)CC)ccc1-2 | inactive |
| COc1cc(/C=C/c2nc3ccccc3c(=O)n2-c2ccccc2O)ccc1O | 38.1 µM (active) |
| O=C1NC(=O)C(=Cc2c(Cl)cccc2Cl)C(=O)N1 | inactive |
| COc1ccccc1CNCCc1cccc(Cl)c1 | inactive |
| Nc1ccc(N=Nc2ccc(N)cc2)cc1 | 20.5 µM (active) |
| COc1ccc(Br)cc1CNCCc1cccc(Cl)c1 | inactive |
| COc1ccc(CNCCc2ccc(Cl)cc2)c(OC)c1OC | inactive |
| O=C1NC(=S)N(C2CC2)C(=O)/C1=C/c1ccc2c(c1)CCN2CCCCl | inactive |
| Cc1cc(-c2cc(C)c(N)c(C)c2)cc(C)c1N | 11.2 µM (active) |
| O=P(Oc1ccc(-c2ccccc2)cc1)(N1CC1)N1CC1 | inactive |
| C=CCN1C(=O)/C(=C/c2ccc(Br)s2)C(=O)NC1=S | inactive |
| C=CCN1C(=O)NC(=O)/C(=C/C=C/c2ccccc2)C1=O | inactive |
| O=C1NC(=O)C(=Cc2ccco2)C(=O)N1 | inactive |
| COc1cc(/C=C2/C(=O)NC(=O)N(c3ccccc3)C2=O)ccc1O | inactive |
| Cc1cc(/C=C2\C(=O)NC(=O)N(c3cccc(F)c3)C2=O)c(C)n1-c1cc(C(=O)O)cc(C(=O)O)c1 | inactive |
| O=C(Cc1ccccc1)N1CCN(Cc2ccc(F)cc2)CC1 | inactive |
| CN(C)c1ccc(/C=C2/C(=O)NC(=O)N(Cc3ccco3)C2=O)cc1 | inactive |

| Compound | IC50 |
| --- | --- |
| CN(C)c1ccc(NC(=O)CN2C(=O)CN=C(c3ccccc3)c3ccccc32)cc1 | 73.3 µM (active) |
| CC1=NNC(=O)C1Br (centres undefined) | inactive |
| Cc1ccc(OCC(=O)N2CCN(Cc3ccc([N+](=O)[O-])cc3)CC2)cc1 | inactive |
| Cn1cccc1/C=C1\C(=O)NC(=O)N(Cc2ccco2)C1=O | inactive |
| COc1cc(N2CCOCC2)ccc1/C=C1\C(=O)NC(=O)N(Cc2ccc3c(c2)OCO3)C1=O | inactive |
| O=C(O)c1ccccc1-c1ccc(C=C2C(=O)N(c3ccccc3)C(=S)N(c3ccccc3)C2=O)o1 | inactive |
| CCN(CC)c1ccc(/C=C2/C(=O)NC(=O)N(Cc3ccco3)C2=O)cc1 | inactive |
| c1ccc(CN2CCN(Cc3ccc4ccccc4c3)CC2)cc1 | inactive |
| COc1cc2c(ccc3c4cc(OC)c(OC)cc4c[n+](C)c23)cc1O | inactive |
| O=C1NC(=S)N(c2ccccc2)C(=O)/C1=C/c1ccco1 | inactive |
| CN1CCN(c2ccc(N)cc2)CC1 | 42.7 µM (active) |
| CCc1ccc(N2C(=O)NC(=O)/C(=C\c3cc(C)n(-c4cc(C(=O)O)cc(C(=O)O)c4)c3C)C2=O)cc1 | inactive |
| CCN(CCCl)c1cc(CN(C)C)cc(NC(=O)c2ccc(C(=O)Nc3cc(CN(C)C)cc(N(CC)CCCl)c3)cc2)c1 | inactive |
| CN1CCN(c2ccc(N)c(N3CCN(C)CC3)c2)CC1 | 56 µM (active) |
| CN(C)c1ccc(/C=C/c2cc[n+](C)c3ccccc23)cc1 | 47.2 µM (active) and 59.7 µM (active) |
| Cc1cccc(OCC(=O)N2CCN(Cc3ccncc3)CC2)c1 | inactive |
| O=C1NC(=O)C(=Cc2coc3ccc(O)cc3c2=O)C(=O)N1 | inactive |
| O=C1NC(=O)N(CCC2=CCCCC2)C(=O)/C1=C/c1ccc(O)cc1 | inactive |
| CN1C2CCC1/C(=C/c1ccccn1)C(=O)/C2=C\c1ccccn1 | inactive |
| Cc1nn(CCC#N)c2c1P(=S)(N1CCCC1)OC(c1ccc(F)cc1)=N2 (centres undefined) | inactive |
| CCN1CCN(c2ccc(N)c(C)c2)CC1 | 45.2 µM (active) |
| O=C(O)c1ccc(-n2c(O)c(/C=C3\C=Nc4ccccc43)c(=O)[nH]c2=O)cc1 | inactive |
